Bioassay records: PubChem, several laboratories
Myeloid diff MLP = myeloid differentiation induction; actives 1% (n = 360,000); AID 624256; calls only at 10 µM; ER-HoxA9 myeloid progenitors, lysozyme-GFP differentiation, flow cytometry;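 active = normalized GFP-positive differentiation at or above the plate's own cutoff, the solvent-only control mean plus 3 SD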;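 note: cells exposed to compound for four days before flow analysis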
CRFBP-R2 block = antagonists of CRF-binding protein/CRF-R2 receptor complex; actives 0.59% (n = 350,000); inhibition, % at 11.8 µM; HEK293 CRF-R2/CRF-BP, CRF-induced calcium fluorescence; AID 588475;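 active = inhibition of the ligand-induced calcium signal above about 50% at the single tested concentration, limit read from the data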
TPT1 inh = inhibitors of Candida albicans tRNA 2'-phosphotransferase TPT1. recombinant caTPT1, FP RNA substrate dephosphorylation. inhibition, % at 5 µM. actives 0.81% (n = 300,000). AID 1962;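 active = inhibition above the mean of all tested compounds plus 3 SD, set per screening campaign, cut at about 24% in these data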
IDE inh = inhibitors of human insulin-degrading enzyme in cells. P14735. HEK cells, FAbetaB cleavage, fluorescence polarization. inhibition, % at 5.59 µM. actives 0.41% (n = 320,000);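 active = percent inhibition above the average of all tested compounds plus 3 SD, set per screening campaign, cut at about 16% in these data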;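 note: IDE supplied by intact live HEK cells; FP after avidin binding of uncleaved biotin substrate so inhibition keeps polarization high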
Target sequence (P14735 whole entry, looked up): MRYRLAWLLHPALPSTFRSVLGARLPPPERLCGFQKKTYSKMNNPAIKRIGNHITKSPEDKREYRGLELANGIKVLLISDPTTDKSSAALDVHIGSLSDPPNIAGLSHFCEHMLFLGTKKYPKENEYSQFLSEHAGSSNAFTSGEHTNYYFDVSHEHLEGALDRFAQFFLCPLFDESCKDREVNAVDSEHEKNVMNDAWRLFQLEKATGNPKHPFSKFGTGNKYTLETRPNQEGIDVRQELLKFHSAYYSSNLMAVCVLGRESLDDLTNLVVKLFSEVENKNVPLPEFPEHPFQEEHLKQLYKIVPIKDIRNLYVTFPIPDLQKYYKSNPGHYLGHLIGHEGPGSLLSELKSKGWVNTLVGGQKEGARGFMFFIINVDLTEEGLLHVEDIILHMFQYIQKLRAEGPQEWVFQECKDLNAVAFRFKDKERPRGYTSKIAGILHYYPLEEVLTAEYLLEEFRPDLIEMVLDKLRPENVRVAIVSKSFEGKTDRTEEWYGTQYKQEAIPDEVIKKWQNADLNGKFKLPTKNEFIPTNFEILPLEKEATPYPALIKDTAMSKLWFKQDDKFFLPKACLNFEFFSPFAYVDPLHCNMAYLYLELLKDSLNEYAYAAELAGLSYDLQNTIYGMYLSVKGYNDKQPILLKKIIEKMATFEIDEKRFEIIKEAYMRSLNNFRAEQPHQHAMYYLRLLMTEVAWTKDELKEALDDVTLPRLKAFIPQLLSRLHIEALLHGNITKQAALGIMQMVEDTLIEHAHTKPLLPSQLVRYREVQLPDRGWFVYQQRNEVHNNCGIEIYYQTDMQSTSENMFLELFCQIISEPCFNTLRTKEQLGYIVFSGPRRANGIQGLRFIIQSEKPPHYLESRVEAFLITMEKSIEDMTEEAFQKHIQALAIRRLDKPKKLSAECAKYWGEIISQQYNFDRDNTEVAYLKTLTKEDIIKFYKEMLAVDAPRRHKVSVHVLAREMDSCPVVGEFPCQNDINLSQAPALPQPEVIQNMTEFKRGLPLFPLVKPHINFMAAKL
CRFBP-R2 agonist = agonists of human CRF-binding protein/CRF-R2 receptor complex. HEK293 CRF-R2/CRF-BP, calcium dye fluorescence (FLIPR); percent of saturating CRF peptide response. activation, % at 13.2 µM. actives 0.46% (n = 350,000);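 active = activation of at least 50%, plus an integration ratio under a set limit after plate pattern correction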
IDE act = activators of human insulin-degrading enzyme in cells; P14735; HEK cells, FAbeta-B cleavage, fluorescence polarization; 0% vehicle, 100% cell-free pure enzyme wells; activation, % at 5.96 µM; actives 0.073% (n = 340,000); AID 493087;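 active = activation above the mean of all tested compounds plus 3 SD, set per screening campaign, cut at about 17% in these data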
Large screens that a line does not name were inactive; ! = not active in a repeat. Only some compounds are listed: those with a hit (about 2.6% of all), similar ones and a draw of the others.

COC(=O)C(NC(C)=O)(Nc1nc2c(C)cc(C)cc2s1)C(F)(F)F (centres undefined)	none
CCOc1ccc(CN(C)c2ccc(S(=O)(=O)N3CCN(C)CC3)cc2[N+](=O)[O-])cc1OC	none (no result: TPT1 inh)
Oc1cc2c(cc1O)[C@H]1c3ccc(O)c(O)c3OC[C@@]1(O)C2	none (no result: TPT1 inh)
O=C(NC1CCCc2ccccc21)c1ccc(Br)cc1 (centres undefined)	none
NS(=O)(=O)c1ccc(NCCCn2ccnc2)c([N+](=O)[O-])c1	none
COc1cc(OC)c(OC)cc1/C=C1\CCC/C(=C\c2cc(OC)c(OC)cc2OC)C1=O	none (no result: TPT1 inh, IDE inh)
Cc1cc(SCC(=O)Nc2cccc(S(N)(=O)=O)c2)c(C)cc1Br	CRFBP-R2 block 103
CC1=C(C(=O)NCc2ccccn2)C2(CCC(C)CC2)OC1=O (centres undefined)	CRFBP-R2 block 66
Cc1cc(C)cc(C(=O)Nc2cccnc2Cl)c1	CRFBP-R2 block 68
CCN1C(=O)/C(=C/c2ccc(OC)c(OC)c2)N=C1SCC(=O)NCc1ccco1	none
CCOC(=O)c1ccc(N=c2sc(C(=O)OC)cc(=O)n2CCCN2CCOCC2)cc1	Myeloid diff MLP active!, CRFBP-R2 block 56.9!
COc1ccc(C2CCCCC2SCC(=O)O)cc1OC (centres undefined)	none (no result: TPT1 inh, IDE inh, IDE act)
O=C(CN(Cc1ccccc1Cl)C(=O)c1csnn1)NCc1ccc2c(c1)OCO2	none
COC(=O)[C@H]1[C@@H](C)N(Cc2ccccc2)C(=O)N[C@H]1c1cccc(C(F)(F)F)c1	Myeloid diff MLP active
CN(C)CCCN(C(=O)CCSc1ccccc1)c1nc2cc3c(cc2s1)OCO3	Myeloid diff MLP inconclusive, IDE act 43
COC(=O)c1cc(-n2cccc2)ccc1N1CCOCC1	none
Cc1cc(C)cc(N(C(=O)CNC(=O)c2cccs2)C(C(=O)NC2CCCC2)c2cccnc2)c1 (centres undefined)	none
Cn1c(C(=O)NCCCN2CCN(c3ccc(F)cc3)CC2)cc2c(=O)n(C)c3ccccc3c21	Myeloid diff MLP inconclusive (no result: TPT1 inh, IDE inh)
Cc1ccc(C(=O)CSC2=C(C#N)C(c3ccco3)CC(=O)N2)c(C)c1 (centres undefined)	CRFBP-R2 agonist 57
Cc1ccccc1Cn1cccc1/C=C1/C(=N)N2C=CSC2=NC1=O	CRFBP-R2 block 55
CC1=Nc2ccccc2/C1=C/c1c(C)[nH]c2ccccc12	Myeloid diff MLP active (no result: TPT1 inh, IDE inh)
COc1ccc(CCNC(=O)COc2ccc(N(C)S(=O)(=O)c3ccc(C)cc3)cc2)cc1OC	CRFBP-R2 block 103
Nc1ncnc2c1ncn2[C@@H]1O[C@H](CO)[C@@H](O)[C@H]1O	Myeloid diff MLP active
Cc1onc(-c2c(Cl)cccc2Cl)c1NC(=O)NNc1c(Cl)cncc1Cl	none
O=C(CCCc1ccccc1)Nc1nncs1	CRFBP-R2 block 64
C=CCNc1nc(NC(C)(C)CO)nc(OC)n1	none
O=C(O)c1ccc(-c2nc(-c3ccc(Cl)cc3)cs2)cc1	CRFBP-R2 block 53 (no result: TPT1 inh, IDE inh)
CC(C)(C)c1ccc(-n2nc(C#N)c(Cl)cc2=O)cc1	Myeloid diff MLP inconclusive, CRFBP-R2 agonist 51.3 (no result: TPT1 inh, IDE inh, IDE act)
COc1ccc(-c2csc(-c3ccc(C(=O)O)cc3)n2)cc1	none
O=C(O)c1ccccc1NC(=O)C1CCN(S(=O)(=O)c2cccc3nsnc23)CC1	IDE act 32.3
CCn1c(CNc2ccc(C)cc2)nnc1SCC(N)=O	none
NNC(=O)c1cccc(COc2ccccc2Br)c1	Myeloid diff MLP active
CCN1CCN(Cc2c(O)ccc3c2O/C(=C\c2ccc(C)cc2)C3=O)CC1	CRFBP-R2 agonist 53.9
COCc1[nH]nc2c1C(c1c(F)cccc1Cl)C(C#N)=C(N)O2 (centres undefined)	none
C=CCN(c1ccccc1)S(=O)(=O)c1cccc(C(=O)NNC(=O)c2ccccc2O)c1	none
O=C(NCc1ccncc1)C1CCCN(S(=O)(=O)c2cc(Cl)ccc2Cl)C1 (centres undefined)	none
CC(=O)NC(Cc1ccc(C)cc1)C(=O)NC1CCN(c2ncccc2[N+](=O)[O-])CC1 (centres undefined)	CRFBP-R2 block 60
O=C(CCC1CCCN(C(=O)CCCc2ccccc2)C1)N1CCN(c2ccccn2)CC1 (centres undefined)	none
CC1=NN(c2ccccc2)C(=O)C1CCC#N (centres undefined)	none (no result: CRFBP-R2 block, TPT1 inh, IDE inh, CRFBP-R2 agonist, IDE act)
